{"source": "the emibetuzumab library of Makowski et al. (2022)", "parents": {"B1": {"name": "VH:VL chains; a variant is named by its letters at X, in order (parent)", "chain 1": "QVQLVQSGAEVKKPGASVKVSCKASGYTFTDYXMHWVRQAPGQGLEWMGXVNPNXXXTTYNQKFEGRVTMTTDTSTSTAYMELRSLRSDDTAVYYCARXNXLDXWGQGTTVTVSS", "chain 2": "DIQMTQSPSSLSASVGDRVTITCSVSSSVSSIYLHWYQQKPGKAPKLLIYSTSNLASGVPSRFSGSGSGTDFTLTISSLQPEDFATYYCQVYSGYPLTFGGGTKVEIK"}}, "note": "The list shows a part of the results. No count for the full screen is at hand.", "data": [{"variants_of": "B1", "experiment": "yeast display scFab, FACS + sequencing", "settings": "with MET", "how_it_was_run": "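Antigen binding was called positive for sequences present in both antigen-positive samples and negative for those present only in the input. These calls came from deep sequencing, in two replicates, of round-3 sorted and input populations from a heavy-chain CDR mutant scFab yeast surface library. The library was first enriched twice magnetically on HGFR-Fc-coated Protein A beads and then by FACS, gating the top 50% antigen-positive cells after 3 h labelling at room temperature with 1 nM HGFR-Fc plus anti-Myc in PBSB with 1% milk.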", "values": [{"variant": "YRARSSVA", "antigen binding call": "binds"}, {"variant": "YRERSSVA", "antigen binding call": "binds"}, {"variant": "SEARSAVA", "antigen binding call": "no binding"}, {"variant": "DRARTFVA", "antigen binding call": "no binding"}, {"variant": "SEARSAWA", "antigen binding call": "no binding"}, {"variant": "YRARSAVA", "antigen binding call": "binds"}, {"variant": "YRARSAWA", "antigen binding call": "binds"}, {"variant": "AEERASAF", "antigen binding call": "no binding"}, {"variant": "VAGTGAVV", "antigen binding call": "no binding"}, {"variant": "VAEKGDLS", "antigen binding call": "no binding"}, {"variant": "VTTKSDLA", "antigen binding call": "no binding"}, {"variant": "SAGKDDLA", "antigen binding call": "no binding"}, {"variant": "DEGGTDVY", "antigen binding call": "no binding"}, {"variant": "YTARGVSF", "antigen binding call": "no binding"}, {"variant": "YRARGSLF", "antigen binding call": "binds"}, {"variant": "YRARGSVF", "antigen binding call": "binds"}, {"variant": "FGAATDGV", "antigen binding call": "no binding"}, {"variant": "DTREGDGA", "antigen binding call": "no binding"}, {"variant": "FAGRDAVV", "antigen binding call": "no binding"}, {"variant": "DGGKNAGD", "antigen binding call": "no binding"}, {"variant": "DARGGSSY", "antigen binding call": "no binding"}, {"variant": "FKARDSSA", "antigen binding call": "no binding"}, {"variant": "VERGGDSY", "antigen binding call": "no binding"}, {"variant": "YKRGSSSY", "antigen binding call": "binds"}, {"variant": "YKRGGSSY", "antigen binding call": "binds"}, {"variant": "FKRGSSSY", "antigen binding call": "binds"}, {"variant": "YKKESDSY", "antigen binding call": "no binding"}, {"variant": "FKRRDSVY", "antigen binding call": "no binding"}, {"variant": "YERRDVLY", "antigen binding call": "no binding"}, {"variant": "YREGGDGA", "antigen binding call": "no binding"}, {"variant": "YRRGGVGA", "antigen binding call": "binds"}, {"variant": "YEKGGDGA", "antigen binding call": "no binding"}, {"variant": "YRRGGDGA", "antigen binding call": "binds"}, {"variant": "YRRGSVGA", "antigen binding call": "binds"}, {"variant": "YRKKSVGA", "antigen binding call": "no binding"}, {"variant": "YARRDVGA", "antigen binding call": "no binding"}, {"variant": "YRTEDVGA", "antigen binding call": "no binding"}, {"variant": "AGGENDGD", "antigen binding call": "no binding"}, {"variant": "SGTKGYWD", "antigen binding call": "no binding"}, {"variant": "DTKAAAGD", "antigen binding call": "no binding"}, {"variant": "VEGGGDGV", "antigen binding call": "no binding"}, {"variant": "YTGTSSSV", "antigen binding call": "no binding"}, {"variant": "DAGGASSV", "antigen binding call": "no binding"}, {"variant": "YRGRSSSV", "antigen binding call": "binds"}, {"variant": "ARGRSDAV", "antigen binding call": "no binding"}, {"variant": "YRGRSASV", "antigen binding call": "binds"}, {"variant": "FARETFGV", "antigen binding call": "no binding"}, {"variant": "VETEGDWY", "antigen binding call": "no binding"}, {"variant": "YRRRGSGV", "antigen binding call": "binds"}, {"variant": "YARRGSGV", "antigen binding call": "no binding"}, {"variant": "YRRRGVGV", "antigen binding call": "binds"}, {"variant": "YRRRGASV", "antigen binding call": "binds"}, {"variant": "YGRRGFSV", "antigen binding call": "no binding"}, {"variant": "YREEGDGV", "antigen binding call": "no binding"}, {"variant": "YRRRGDGV", "antigen binding call": "binds"}, {"variant": "VETRSDVA", "antigen binding call": "no binding"}, {"variant": "VTGTSDLY", "antigen binding call": "no binding"}, {"variant": "VTAGDDVY", "antigen binding call": "no binding"}, {"variant": "DAGRGDGF", "antigen binding call": "no binding"}, {"variant": "DATGGYAV", "antigen binding call": "binds"}, {"variant": "VATGGYAV", "antigen binding call": "no binding"}, {"variant": "YRRRGFGV", "antigen binding call": "binds"}, {"variant": "YKRRDFGV", "antigen binding call": "no binding"}, {"variant": "DAAGAAGV", "antigen binding call": "no binding"}, {"variant": "YRRRGAGV", "antigen binding call": "binds"}, {"variant": "DARRGAGV", "antigen binding call": "binds"}, {"variant": "YATGGYAV", "antigen binding call": "no binding"}, {"variant": "DAGGAAGV", "antigen binding call": "no binding"}, {"variant": "VTGTGAVV", "antigen binding call": "no binding"}, {"variant": "VEGTNDVV", "antigen binding call": "no binding"}, {"variant": "VKGRAAVA", "antigen binding call": "no binding"}, {"variant": "YKRGGAAA", "antigen binding call": "binds"}, {"variant": "YKRGSAAA", "antigen binding call": "binds"}, {"variant": "VKRGSAAA", "antigen binding call": "binds"}, {"variant": "AKRGSAAV", "antigen binding call": "no binding"}, {"variant": "YTRAGAAA", "antigen binding call": "no binding"}, {"variant": "FKRKAAAA", "antigen binding call": "no binding"}, {"variant": "VKRGSAAV", "antigen binding call": "binds"}, {"variant": "YARADAAA", "antigen binding call": "no binding"}, {"variant": "DKEGGAAA", "antigen binding call": "no binding"}, {"variant": "VTTKSAAV", "antigen binding call": "no binding"}, {"variant": "DAGTGDGV", "antigen binding call": "no binding"}, {"variant": "DEGRGDGV", "antigen binding call": "no binding"}, {"variant": "VTGESAAV", "antigen binding call": "no binding"}, {"variant": "DEARSDGA", "antigen binding call": "no binding"}, {"variant": "FRRRGSSD", "antigen binding call": "binds"}, {"variant": "FRTRGSSD", "antigen binding call": "binds"}, {"variant": "FRREGSSD", "antigen binding call": "no binding"}, {"variant": "YRRRGASD", "antigen binding call": "binds"}, {"variant": "YRRRGYSD", "antigen binding call": "no binding"}, {"variant": "YRRRGSSD", "antigen binding call": "binds"}, {"variant": "YAGTGDLV", "antigen binding call": "no binding"}, {"variant": "DETRSAGA", "antigen binding call": "no binding"}, {"variant": "YRTRSAGA", "antigen binding call": "binds"}, {"variant": "YRTRSSGA", "antigen binding call": "binds"}, {"variant": "VRTRSFGA", "antigen binding call": "no binding"}, {"variant": "SGRGNDAV", "antigen binding call": "no binding"}, {"variant": "YTRGADGV", "antigen binding call": "no binding"}, {"variant": "ARRGAYGV", "antigen binding call": "no binding"}, {"variant": "YARAGYAV", "antigen binding call": "no binding"}, {"variant": "YRKGGAAV", "antigen binding call": "binds"}, {"variant": "DARGGAAV", "antigen binding call": "no binding"}, {"variant": "YRTRGYAV", "antigen binding call": "no binding"}, {"variant": "YRRGGYAV", "antigen binding call": "binds"}, {"variant": "YRRGAAAV", "antigen binding call": "binds"}, {"variant": "YRRGGAAV", "antigen binding call": "binds"}, {"variant": "AEGTSAVF", "antigen binding call": "no binding"}, {"variant": "DAGGGDGA", "antigen binding call": "no binding"}, {"variant": "AARADFGV", "antigen binding call": "no binding"}, {"variant": "ATTKSDGA", "antigen binding call": "no binding"}, {"variant": "YRTRGSWD", "antigen binding call": "binds"}, {"variant": "VRTRGSWD", "antigen binding call": "binds"}, {"variant": "DATRSSWD", "antigen binding call": "no binding"}, {"variant": "YRTRSSWD", "antigen binding call": "binds"}, {"variant": "VATRGFWD", "antigen binding call": "no binding"}, {"variant": "DRGKNDGD", "antigen binding call": "no binding"}, {"variant": "DKEGGDGA", "antigen binding call": "no binding"}, {"variant": "DREGDAVA", "antigen binding call": "no binding"}, {"variant": "YRRRSAGA", "antigen binding call": "binds"}, {"variant": "DREEGAGA", "antigen binding call": "no binding"}, {"variant": "YRRRSAVA", "antigen binding call": "binds"}, {"variant": "VTGGDDGA", "antigen binding call": "no binding"}, {"variant": "VEGADAVA chain 1 G106S", "antigen binding call": "no binding"}, {"variant": "AGGGNSGV", "antigen binding call": "no binding"}, {"variant": "VKGRGSWS", "antigen binding call": "binds"}, {"variant": "VKGKSSWS", "antigen binding call": "no binding"}, {"variant": "VKGRASWS", "antigen binding call": "no binding"}, {"variant": "YKGRGSWS", "antigen binding call": "binds"}, {"variant": "SKGRSSWS", "antigen binding call": "no binding"}, {"variant": "YKGGSAWY", "antigen binding call": "binds"}, {"variant": "YEGGGDVY", "antigen binding call": "no binding"}, {"variant": "YKGGSAGY", "antigen binding call": "binds"}, {"variant": "YKGGSDVY", "antigen binding call": "binds"}, {"variant": "VKGGAAVY", "antigen binding call": "no binding"}, {"variant": "VKGTDAWY", "antigen binding call": "no binding"}, {"variant": "YKGEDDVY", "antigen binding call": "no binding"}, {"variant": "YKGTDAWY", "antigen binding call": "no binding"}]}]}
